Common to all, as to assay: NCI-60 one-dose screen, 48 h (100 = growth as untreated, 0 = no growth, -100 = all killed)
Details in all cases: 10 µM unless noted

Assay [1] concerns NCI-H23 lung.
The subject of assay [2] is NCI-H226 lung.
For assay [3], the system named is NCI-H322M lung.
The subject of assay [4] is HOP-62 NSCLC.
Assay [5] relates to NCI-H460 lung.
The subject of assay [6] is HOP-92 NSCLC.
The subject of assay [7] is NCI-H522 lung.
For assay [8], the system named is A549/ATCC NSCLC.
Assay [9] deals with 786-0 renal.
Assay [10] has as its system COLO 205 colon.
In assay [11] the test system is DU-145 prostate.
Assay [12] deals with K-562 leukemia.
For assay [13], the system named is MALME-3M melanoma.
Assay [14] deals with MDA-MB-231 breast.
Assay [15] concerns RXF 393 renal.
Assay [16] deals with SF-268 CNS.
In assay [17] the test system is SF-295 CNS.
The subject of assay [18] is SF-539 CNS.
Assay [19] relates to UACC-257 melanoma.
Assay [20] concerns M14 melanoma.

This is part of a sample that, as a whole, favours compounds with a hit. Of some 83,000 tested, about 20% had one in any assay.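 How to read the values: 0–100, growth inhibition (40 = 60% inhibited); 0, no net growth; -100 to 0, cell death (-40 = 40% of starting cells died; -100 = all dead).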 Values without a mark were called inactive. The source made the active and inactive calls. Rule for the calls: active = growth percent below 10; inactive = the rest.

`COc1ccc(/C=N\Nc2nc(SCC(C)C)nc(-c3ccc(OC)cc3)c2C#N)cc1`: the growth is 57.2% in [1]; -14.8% (active) in assay [2]; 22.5% in [3]; -2.99% (active) in assay [4]; -11.1% (active) in assay [5]; 15.1% in assay [6]. The growth was 54% in assay [7]; 11.4% in assay [8]; -48.2% (active) in assay [9]; 50.1% in assay [10]; 65.2% in assay [11]; 74.6% in assay [12]. For the same compound, the growth was 60.1% in assay [13]; 43.5% in assay [14]; 34.5% in assay [15]; 50.9% in assay [16]; -5.63% (active) in assay [17]; 52.6% in assay [18]. Besides, the growth was 88.1% in assay [19] and 77.6% in assay [20].
With `Cc1c(C(C)(C)O)cn2ncnc(Oc3ccc(NC(=O)Nc4ccc(Cl)c(C(F)(F)F)c4)cc3)c12`, the growth in [1] is 23.6%; in assay [2], 65.5%; in assay [3] it was 56.7%; in assay [4] it was 65.4%; in [5], 13.1%; in [6] it was 4.28% (active). The growth in [7] is 11.6%; in [8], 32.8%; in assay [9], 26.5%; in assay [10], 45.6%; in assay [11], 57.6%; in assay [12] it was 14.9%. For the same compound, the growth is 51.2% in assay [13]; 32.2% in assay [14]; 39% in assay [15]; 45.3% in assay [16]; 16% in assay [17]; 25.9% in assay [18]. Besides, the growth in assay [19] is 66.5%; in assay [20], 36.7%.
Regarding `[2H]C([2H])([2H])Oc1cc(F)ccc1/C=C/C(=O)/C=C(/C=C/c1ccc(F)cc1OC([2H])([2H])[2H])OB(F)F`, the growth is 26.2% in [1]; 63.4% in [2]; 82% in [3]; 102% in assay [4]; 49.7% in assay [5]; 83.2% in [6]. In addition, the growth is 31.4% in [7]; 58.3% in assay [8]; 44.3% in assay [9]; 21.3% in assay [10]; 30.5% in [11]; 18% in assay [12]. The growth in [13] was 33.1%; in assay [14] it was 53%; in assay [15] it was 1.06% (active); in assay [16], 56.7%; in [17] it was 59.5%; in assay [18] it was 93.2%. Moreover, the results for the growth in assay [19] and in assay [20] were 48.9% and 8.14% (active), respectively.
Turning to `Nc1nc(Nc2ccc(F)cc2)nn1C(=O)c1cc(Cl)ccc1Cl`, the growth in assay [1] is 71.9%; in assay [2], 80.9%; in assay [3] it was 66.4%; in assay [4], 85.4%; in assay [5], 69.4%; in [6] it was 75.1%. The growth is 87.8% in assay [7]; 75.2% in assay [8]; 72.9% in assay [9]; 83.8% in assay [10]; 78.8% in assay [11]; 97.4% in assay [12]. Further, the growth was 108% in [13]; 88.2% in [14]; 21.8% in assay [15]; 74.9% in assay [16]; 94.3% in assay [17]; 72.8% in assay [18]. Besides, the growth in assay [19] was 106%; in assay [20], 86.8%.
As to `C#CCn1cnc2cnc(Nc3cccc(NC(=O)CCl)c3)nc21`, the growth in assay [1] was -8.25% [6.25 µM] (active); in [2], -26% [6.25 µM] (active); in assay [3], 10.4% [6.25 µM]; in assay [4] it was 4.26% [6.25 µM] (active); in assay [5], -13.4% [6.25 µM] (active); in assay [6], 12.6% [6.25 µM]. Besides, the growth in [7] is -57.1% [6.25 µM] (active); in [8], -51.3% [6.25 µM] (active); in assay [9], 2.39% [6.25 µM] (active); in [10] it was -57.3% [6.25 µM] (active); in assay [11], 17.1% [6.25 µM]; in assay [12] it was 4.47% [6.25 µM] (active). For the same compound, the growth in [13] is 28.1% [6.25 µM]; in assay [14], 14.6% [6.25 µM]; in assay [15] it was -27.5% [6.25 µM] (active); in assay [16] it was 6.9% [6.25 µM] (active); in assay [17] it was 16.1% [6.25 µM]; in assay [18], -0.618% [6.25 µM] (active). Also, the results for the growth in [19] and in assay [20] were 1.35% [6.25 µM] (active) and -49.1% [6.25 µM] (active), respectively.
Take `O=C(/C=C/c1cccs1)Nc1ncc(Cc2ccc(Cl)c(Cl)c2)s1`: the growth in [1] was 91.4%; in assay [2] it was 86%; in assay [3], 76.5%; in [4], 61.5%; in assay [5], 48%; in assay [6] it was 78.1%. In addition, the growth in assay [7] was 38.9%; in assay [8], 59.4%; in assay [9], 75.2%; in assay [10], 51.4%; in assay [11] it was 59.5%; in assay [12], 35.2%. In addition, the growth was 53.1% in assay [13]; 82.9% in assay [14]; 72.8% in [15]; 67.9% in assay [16]; 30.2% in [17]; 65.1% in assay [18]. Besides, the values for the growth in assay [19] and in assay [20] were 90.8% and 29%, respectively.
Regarding `O=C(NNc1ccccc1)c1ncc[nH]1`, the growth in assay [1] is 96.2%; in [2], 62.6%; in assay [3], 82.8%; in assay [4] it was 73%; in assay [5], 100%; in assay [6], 95.1%. In addition, the growth was 50.8% in assay [7]; 64.4% in [8]; 75.2% in assay [9]; 79.7% in assay [10]; 55.8% in assay [11]; 7.21% (active) in assay [12]. Further, the growth is 54.1% in [13]; 81.5% in assay [14]; 107% in assay [15]; 59.3% in assay [16]; 90.2% in assay [17]; 48.7% in [18]. Further, the growth in assay [19] is 71.5%; in assay [20], 37.4%.
